Compound activity (PubChem)
Rows were chosen to be rich in hits. Some 14% of all compounds tested hit in one or more screens of this group.
Sm TGR inh = S. mansoni TGR enzyme inhibition. Q962Y6. purified TGR, DTNB reduction, TNB absorbance 405 nm. Potency, µM (doses to about 114 µM), for the others: at the highest dose activity change, negative = inhibition, usual class: inhibitors. hit rate 3% among 360,000. AID 485364; also: potency is read from the fitted curve at half-maximal effect; nearly all actives have a fitted effect of over 60% in size
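Kinetic colorimetric format: TGR-catalysed, NADPH-driven DTNB reduction monitored via TNB absorbance. Enzyme dispensed at 20 nM; compound exposure 15 min at room temperature before reaction start.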
HCMV inh = inhibitors of human cytomegalovirus; HFF cells, HCMV-luciferase reporter, 72 h; hits give low values; activity change, negative = inhibition, % at 57.5 µM; hit rate 4.5% among 410,000; in the data active = activity change below about -60%; inconclusive = no clear call, values can overlap the other calls; inactive = above about -39%
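Screen run at 2 compound doses on HFFs infected with reporter HCMV, MOI 1 PFU/cell. Luciferase activity from cell lysates at 72 h post infection gave inhibition relative to buffer-only and Salinomycin wells.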
Pf growth 48h = P. falciparum growth inhibition at 48 hours (one generation) | P. falciparum luciferase growth in erythrocytes, 48 h | Potency, µM (series often up to 28.7 µM), for the others: at the highest dose activity change, negative = inhibition, usual class: inhibitors | hit rate 5.9% among 310,000 | AID 504832; also: potency is read from the fitted curve at half-maximal effect
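Parasite viability was followed by luminescence of a genomically integrated firefly luciferase. Cultures held 0.1% parasitemia at 2% hematocrit (final), incubated under 5% CO2 at 37 C.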
Giardia FBPA inh = blocks Giardia fructose-bisphosphate aldolase activity. A8B2U2. purified Giardia FBPA. Potency, µM (doses to about 59.6 µM), for the others: at the highest dose activity, negative = inhibition, hits mostly inhibitors. hit rate 0.71% among 290,000; also: potency is read from the fitted curve at half-maximal effect; nearly all actives have a fitted effect of over 55% in size
Target sequence (A8B2U2 whole entry, looked up): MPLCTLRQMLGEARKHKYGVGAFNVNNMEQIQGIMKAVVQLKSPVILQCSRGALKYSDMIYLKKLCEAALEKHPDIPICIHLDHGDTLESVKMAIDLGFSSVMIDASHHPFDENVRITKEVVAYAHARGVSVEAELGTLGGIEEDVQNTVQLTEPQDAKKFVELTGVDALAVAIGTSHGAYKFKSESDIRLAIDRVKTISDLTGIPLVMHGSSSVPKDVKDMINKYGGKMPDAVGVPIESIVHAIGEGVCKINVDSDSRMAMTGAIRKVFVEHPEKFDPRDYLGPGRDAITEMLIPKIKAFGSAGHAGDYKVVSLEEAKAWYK
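Giardia FBPA (40 nM reagent) was preincubated 10 min at RT with compound (up to 57.5 uM final), then substrate plus GAPDH/TPI/NAD/arsenate coupling system with diaphorase/resazurin was added; resorufin fluorescence (525/598 nm) was read after 20 min.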
Pf growth 96h = P. falciparum growth inhibition at 96 hours | P. falciparum luciferase reporter growth, 96 h | hit rate 6.9% among 320,000 | Potency, µM (series often up to 28.7 µM), without a hit: at the top dose activity change, negative = inhibition, most hits filed as inhibitors | AID 504834; also: potency is read from the fitted curve at half-maximal effect
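Cell-based qHTS: luciferase-tagged P. falciparum in erythrocytes (2% hematocrit, 0.05% parasitemia final) incubated with compounds for 96 hours, 37 C, 5% CO2; luciferase detection reagent then added and luminescence measured.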
* hit, by the source's call; ? = inconclusive; · = no result given; ! = a repeat was not active; [ ] = another dose, or the depositor's remark. Unless noted, calls follow the shape of the dose curve; as a rule, active = well fitted curve in the direction sought with a large enough effect; inconclusive = small, poorly fitted or top-dose-only effect, or another doubt; inactive = no such curve, though single readings can be large; an effect the other way counts as inactive or inconclusive. % is scaled to controls: 0 for no effect and ±100 for the full control effect.

SMILES | Sm TGR inh | HCMV inh | Pf growth 48h | Giardia FBPA inh | Pf growth 96h
O=[N+]([O-])c1cc(C(F)(F)F)ccc1N1CCN(S(=O)(=O)c2ccc3c(c2)CCCC3)CC1 | 2% | -96* | -3% | -1% | 11%
CCOc1ccc2nc(C)cc(Nc3cccc([N+](=O)[O-])c3)c2c1 | -8% | -97* | 1.7µM* | -13% | 1µM*
CC(C)C(=O)C1=Cc2cc([N+](=O)[O-])ccc2OC1N1CCOCC1 (centres undefined) | 6% | -3 | 180% | 11% | -27%
Cc1oc2c(CN3CCCC3)c(O)ccc2c(=O)c1-c1ccccc1 | -8% | -2 | ? | 5% | 12µM*
COc1cc(CCCN2C(N)=NC[C@@H]2c2ccccc2)cc(OC)c1OC | 14% | -15 | 12µM* | 5% | ?
O=C(NCc1nc2ccccc2[nH]1)C1=C[C@@H](c2ccc3c(c2)OCO3)C[C@@H](OCc2ccc(CO)cc2)O1 | 8% | · | 9.3µM* | 4% | ?
COc1ccc(CCNC(=S)Nc2ccc(C(C)C)cc2)cc1 | 6% | -14 | 0% | -1% | ?
Cc1cc(C)cc(OCC(=O)NNC(=O)c2ccccn2)c1 | -1% | -97* | 5.2µM* | · | 3.3µM*
COc1ccc(NC(=O)CCc2nnc3ccc(NCc4ccco4)nn23)cc1 | -4% | ? | -19% | · | ?
O=c1c2ccccc2nc(/C=C/c2ccccn2)n1-c1ccccc1 | 2% | ? | ? | -6% | 0%
COCCn1c(CN2CCN(c3cccc(Cl)c3)CC2)nc2c1c(=O)n(C)c(=O)n2C | 0% | ? | · | 1% | ?
CCc1nc(-c2cc3ccc(C)cc3[nH]c2=O)no1 | -18% | -71* | 63% | -6% | ?
O=c1[nH]c(CN2CCN(c3ccc(O)cc3)CC2)nc2scc(-c3ccc(Cl)cc3)c12 | · | ? | 3.7µM* | -24% | ?
CCOC(=O)c1c(CN2CCCCC2)n(C)c2cc(Br)c(O)cc12 | 9% | 1 | · | 0% | ·
Cc1ccc(C2CC(=O)Oc3cc(O)ccc32)cc1 (centres undefined) | 2% | -13 | 33% | 9%[89.2 µM] | -9%
OC[C@@H](O)COc1cccc2ccccc12 | · | · | · | -3% | ·
O=C(CN(c1ccccc1Cl)S(=O)(=O)c1ccccc1)NCc1ccccc1 | 3% | -24 | ? | -2% | 12µM*
COc1ccc(C2(c3ccc(OC)cc3)NC(=O)N(CC(=O)Nc3ccccc3C(F)(F)F)C2=O)cc1 | -23% | 17 | ? | · | 12µM*
CCN1CCC(Nc2ccnc3cc(Cl)ccc23)CC1 | 6% | -90* | 0.033µM* | 3% | 0.0041µM*
CCCCN(C)CCCNC(=O)Cn1ncc2c3ccccc3n(Cc3ccccc3F)c2c1=O | -10% | -105* | · | · | ·
COc1ccc(NC(=O)CCN2CCCCCC2)cc1 | -12% | 52 | -20% | -21% | -10%
CN(C)CCCN(C(=O)c1cc(-c2cccs2)nc2ccccc12)c1nc2ccc(F)cc2s1 | 1% | 18 | 3.3µM* | · | 2.1µM*
CN1C/C(=C/c2cccnc2)C(=O)/C(=C/c2cccnc2)C1 | ? | -92* | ? | 0% | ?
OCC1(Cc2ccccc2Cl)CCN(C/C=C/c2ccccc2)CC1 | -2% | -29 | 12µM* | 4% | 3%
CC(C)(C)n1nnnc1C(c1ccccc1)N1CCCN(Cc2ccc(F)cc2)CC1 (centres undefined) | · | -1 | · | · | ·
SMILES | Sm TGR inh | HCMV inh | Pf growth 48h | Giardia FBPA inh | Pf growth 96h
COc1ccc(N2CC(C)Cn3c2nc2c3c(=O)n(Cc3ccccc3)c(=O)n2C)c(OC)c1 (centres undefined) | -8% | -9 | ? | -11% | 8.3µM*
N#Cc1ccccc1S(=O)(=O)N1CCNS(=O)(=O)c2ccccc21 | · | -20 | · | · | ·
O=C(NCCC1CCCCN1S(=O)(=O)c1ccc(F)cc1)C(=O)Nc1ccccc1 (centres undefined) | -1% | 6 | -26% | · | ?
CC(=O)Nc1ccc(OS(=O)(=O)c2ccc(Cl)cc2)cc1 | 10% | -5 | ? | 1% | 28%
CC(=O)Nc1ccc(N2C(C(C)=O)=NN(c3ccc(Cl)cc3)C2c2sccc2C)cc1 (centres undefined) | -2% | 10 | 9.3µM* | -18% | ?
COc1ccc(C(=O)Nc2ccc(S(=O)(=O)N3CCCCC3C)cc2)c(OC)c1OC (centres undefined) | 3% | -28 | ? | -15% | 24%
CCc1noc(C)c1C(=O)NC1CC(C)(C)Cc2c1cnn2-c1ccccc1 (centres undefined) | -9% | 14 | -23% | · | 9.3µM*
